In PubChem BioAssay (NCATS) one finds activity change, negative = inhibition, outcome and Potency data, which are given here for 5 compounds.

Unmarked numbers belong to inactive results. Records with an inconclusive call do not appear. Activity calls are given as the source filed them. Unless noted, calls follow the shape of the dose curve; as a rule, active = well fitted curve in the direction sought with a large enough effect; inconclusive = small, poorly fitted or top-dose-only effect, or another doubt; inactive = no such curve, though single readings can be large; an effect the other way counts as inactive or inconclusive.

Assay [1] can be described thus: AP1 Signaling Pathway (AID 357; active = well fitted curve in either direction with a large enough effect, not every such curve was filed as active;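 also: ME-180 reporter cells stimulated with EGF at its EC50 level; % is scaled to controls: 0 for no effect and ±100 for the full control effect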). Particulars: ME-180 AP-1-bla reporter, EGF-induced, beta-lactamase ratio, 5 h; at 17.2 µM (top of the series) unless noted. The gist of the method:
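Cells are seeded overnight, exposed to compound titrations and an EC50 level of EGF for 5 hours at 37 °C, then loaded with CCF4 dye for 2.5 hours. Beta-lactamase activity under the AP-1 element is read as a blue/green ratio.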

Assay [2] is described as follows: Stat Signaling Pathway (AID 446; active = well fitted curve in either direction with a large enough effect, not every such curve was filed as active;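 also: ME-180 cervical cancer cells given 40 pM IL-6 alongside compound; SIE-controlled beta-lactamase reporter measured as 460/530 nm FRET emission ratio; % is scaled to controls: 0 for no effect and ±100 for the full control effect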). A digest of the protocol: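 ME-180 cells carrying a SIE-driven beta-lactamase reporter are stimulated with 40 pM IL-6 for 5 h at 37C in the presence of compound. The 460/530 nm FRET substrate ratio is read after 2.5 h at RT. Data are normalised to 300 pM IL-6 and to 125 nM JAK inhibitor controls.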
For assay [3], the target named is Glucocorticoid receptor (Homo sapiens) (UniProt P04150). In words: GR-GFP Redistribution (AID 450;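 active = compounds whose dose series gives a full or clear partial fitted curve of increased nuclear translocation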; also: potency is read from the fitted curve at half-maximal effect). Particulars: U2OS GR-GFP nuclear translocation, laser cytometry, 2 h.
Assay [4] concerns the target Cytochrome P450 1A2 (Homo sapiens) (UniProt P05177). In words: p450-cyp1a2 (AID 410; calls by dose curve; also: potency is read from the fitted curve at half-maximal effect;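 as to activity change, negative = inhibition: -100% = full effect of reference inhibitor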). The gist of the method: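 20nM CYP1A2 with 100uM Luciferin-ME (at Km) in 100mM KPO4; compound preincubated 10 min, NADPH regeneration added, 60 min at room temperature. Luciferin quantified by luminescence after detection reagent; normalized to 57 uM furafylline.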
A short description of assay [5]: NFAT Signaling Pathway (AID 444; active = well fitted curve in either direction with a large enough effect, not every such curve was filed as active;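 also: carbachol stimulus at about its EC50 of 1 µM final; % is scaled to controls: 0 for no effect and ±100 for the full control effect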). Conditions: Jurkat NFAT-bla M1, carbachol, beta-lactamase ratio, 5 h; at 17.2 µM (top of the series) unless noted. The gist of the method: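 Jurkat cells with NFAT-driven β-lactamase reporter and co-expressed M1 receptor, stimulated with carbachol (final 1 uM, ~EC50), compound titration, 5 h at 37 °C. CCF4 loaded 1 h at RT; 460/530 nm ratio gave %activity and AC50.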

Assay [6] deals with Glucocorticoid receptor (Homo sapiens) (UniProt P04150). As to the kind of experiment: GR-EFC Redistribution (AID 451; calls by dose curve; also: potency is read from the fitted curve at half-maximal effect). Conditions: CHO-K1 GR-EFC translocation, beta-gal luminescence, 2 h. A digest of the protocol:
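CHO-K1 cells expressing nuclear EA and GR-ED fragments of b-gal; compounds titrated up to 46 uM final, 2 h at 37 C. GR nuclear translocation read as complemented b-gal luminescence after 1 h RT detection.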

Assay [7] deals with Mitogen-activated protein kinase 10 (Mus musculus) (UniProt Q61831). In words: JNK3 AlphaScreen Assay (AID 530; active = well fitted curve in either direction with a large enough effect, not every such curve was filed as active;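 also: kinase came from lysate of stimulated human HepG2 cells; signal reports phosphorylation of biotinylated GST-cJun 1-79 at Ser73 with 10 µM ATP; % is scaled to controls: 0 for no effect and ±100 for the full control effect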). A digest of the protocol:
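Pre-activated (IL-1β/TNFα) JNK3 in HepG2 lysates phosphorylates biotin-GST-cJun(1-79), 10 uM ATP; anti-phospho-cJun(Ser73) AlphaScreen read at room temperature, pH 7.6 Tris buffer. Compounds pre-incubated 15 min as titrations.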
On the technique in general: Alpha assays give light when donor and acceptor beads are brought close together.

The target in assay [8] is Guanine nucleotide-binding protein G(i) subunit alpha-1 (Homo sapiens) (UniProt P63096). As to the kind of experiment: qHTS Assay for Inhibitors of RGS12 GoLoco Motif Activity (Green Fluorophore) (AID 879).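 Also: 0% = labeled peptide with Gαi1 and full inhibition = labeled peptide alone without protein; negative values mean loss of peptide binding seen as reduced polarization.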 The gist of the method: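 Fluorescence polarization assay: 50 nM Gαi1 with 10 nM FITC-labeled RGS12 GoLoco peptide in 10 mM Tris pH 7.5, 150 mM NaCl, 0.1 mM GDP, 0.05% NP40, 10 min at room temperature with compound.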
In general terms: In qHTS, concentration-response curves come from the screen itself.

Assay [9] addresses Cytochrome P450 3A4 (Homo sapiens) (UniProt P08684). In words: qHTS Assay for Activators of Cytochrome P450 3A4 (AID 885). Also: nearly all actives have a fitted effect of over 65% in size. The gist of the method:
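Human CYP3A4 (20 nM) with Luciferin-PPXE at 25 uM (its KM) in 200 mM KPO4; 10 min compound preincubation, then NADPH regeneration and 60 min reaction at RT. Luciferin read by luminescence; normalized to 57 uM ketoconazole full inhibition.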

Assay [10] has as its target Cytochrome P450 2D6 (Homo sapiens) (UniProt P10635). As to the kind of experiment: qHTS Assay for Inhibitors and Substrates of Cytochrome P450 2D6 (AID 891). Also: potency is read from the fitted curve at half-maximal effect; nearly all actives have a fitted effect of over 60% in size. A digest of the protocol: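 Human CYP2D6 (5 nM) with 30 uM Luciferin-ME EGE (at Km) in 100 mM KPO4, compound preincubated 10 min, then NADPH regeneration system for 60 min at room temperature. Luciferin read by luminescence; normalized to 1.43 uM quinidine.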

Assay [11] is described as follows: qHTS Assay for Identification of Small Molecule Antagonists for Thrombopoietin (TPO) Signaling Pathway (AID 918). Also: potency is read from the fitted curve at half-maximal effect; nearly all actives have a fitted effect of over 60% in size. Particulars: TPO-dependent cell signaling reporter, antagonist mode. The gist of the method: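 Murine Ba/F3 cells expressing human TPO receptor and a Glycoprotein IIb promoter-luciferase reporter, IL-3-starved overnight, treated with compound plus TPO at EC50 (26 pM final). After 24 h at 37 C, luminescence read to detect inhibitors.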

Assay [12] has as its target Muscarinic acetylcholine receptor M1 (Rattus norvegicus) (UniProt P08482). As to the kind of experiment: qHTS Assay for Antagonists of Acetylcholine Muscarinic M1 Receptor: Measurement of IP-One Response (AID 944). Also: nearly all actives have a fitted effect of over 75% in size. A digest of the protocol:
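CHO cells stably expressing rat M1, pretreated 10 min with compound, then stimulated 30 min with carbachol at EC80 (200 nM) in LiCl-containing buffer pH 7.4; IP1 accumulation read by HTRF competition (665/620 nm).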

The target of assay [13] is Pyruvate kinase (Leishmania mexicana) (UniProt Q27686). In words: qHTS Validation Assay for Inhibitors of Leishmania Mexicana Pyruvate Kinase (AID 945).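 Also: 0% = DMSO only neutral control wells.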 The gist of the method:
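qHTS eight-point titrations against 0.2 nM LmPYK (E451W) in imidazole buffer pH 7.2 with 0.5 mM PEP, 0.1 mM ADP; 1 h, room temperature. Readout: PKLight luminescence, normalized to neutral DMSO wells.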

The target of assay [14] is Pyruvate kinase PKM (Homo sapiens) (UniProt P14618). As to the kind of experiment: qHTS Assay for Activators of Human Muscle Pyruvate Kinase (AID 954; active = well fitted curve in the direction sought with a large enough effect, not every such curve was filed as active;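 also: 0% = uninhibited enzyme and -100% = no enzyme or full thiadiazolimine inhibition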). The gist of the method: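 Purified human PKM2 (0.1 nM) with 0.5 mM PEP (Km) and 0.1 mM ADP in 50 mM imidazole pH 7.2, KCl, MgCl2, 1 h at room temperature; ATP formed read by coupled luciferase luminescence. Normalized to no-enzyme/110 uM thiadiazolimine inhibition; 0.3 nM enzyme column for activation.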

Assay [15] deals with Alpha-galactosidase (Coffea arabica) (UniProt Q42656). As to the kind of experiment: Counterscreen for Glucocerebrosidase Inhibitors: qHTS Assay for Coffee Bean alpha-Galactosidase at pH 4.5 (AID 957).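 Also: plate controls were enzyme alone for no effect and no enzyme for full effect.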 The gist of the method:
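Coffee bean enzyme (2 nM) with 80 uM 4-methylumbelliferyl alpha-D-galactopyranoside in 50 mM citric acid, 0.005% Tween-20, pH 4.5, 20 min at room temperature; compounds 0.7 nM–77 uM. Stopped at pH 10, fluorescence 365/440 nm; AC50 from Hill fits.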

Assay [16] concerns the target Alpha-galactosidase A (Homo sapiens) (UniProt P06280). In words: Counterscreen for Glucocerebrosidase Inhibitors: qHTS Assay for Human alpha-Galactosidase at pH 4.5 (AID 992). Also: 0% is about no effect. The gist of the method:
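Human enzyme (2 nM) with 80 uM 4-methylumbelliferyl alpha-D-galactopyranoside in 50 mM citric acid, 0.005% Tween-20, pH 4.5, 20 min at room temperature. Compounds 0.7 nM–77 uM; fluorescence Ex 365/Em 440 after pH 10 stop; AC50 from Hill fits.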

Assay [17] concerns the target alpha-glucosidase (Oryza sativa, rice) (UniProt Q653V4). In words: Counterscreen for Glucocerebrosidase Inhibitors: qHTS Assay for Rice alpha-Glucosidase at pH 5.0 (AID 997).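 Also: 0% = full activity with enzyme and -100% = basal without enzyme.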 The gist of the method:
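Rice alpha-glucosidase (4 nM final) with 400 uM 4-methylumbelliferyl-alpha-D-glucopyranoside in citrate buffer pH 5.0, 20 min at room temperature, stopped at pH 10; fluorescence 365/440 nm, compounds 0.7 nM–77 uM, AC50 from Hill fits.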
(In general: The purpose of a counterscreen is to sort out artefacts and off-target activity.)

In assay [18] the target is Alpha-galactosidase (Coffea arabica) (UniProt Q42656). In words: Counterscreen for Glucocerebrosidase Inhibitors: qHTS Assay for Coffee Bean alpha-Galactosidase at pH 5.9 (AID 998).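 Also: plate controls were uninhibited enzyme for no effect and no-enzyme basal signal for full effect.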 The gist of the method:
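Green coffee bean enzyme (2 nM) with 4-methylumbelliferyl alpha-D-galactopyranoside (80 uM) in 50 mM citric acid, 0.005% Tween-20, pH 5.9, 20 min at room temperature; compounds 0.7 nM–77 uM. Stopped at pH 10, fluorescence Ex365/Em440; Hill-fit AC50.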

Assay [19] has as its target 3',5'-cyclic-AMP phosphodiesterase 4B (Homo sapiens) (UniProt Q07343). In words: qHTS Assay for Inhibitors of PDE-IV (AID 607; active = well fitted activation curve with a large enough effect in the main read-out, with a control signal flat, not every such curve was filed as active; also: % of control where 0% means no effect). A digest of the protocol:
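HEK293 ACTOne cells with CNG channel (1000/well), endogenous PDE4; membrane potential dye, compounds up to 22.9 uM final. Fluorescence Ex 535/Em 590; RO 20-1724 (100 uM final) as reference.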

Assay [20] deals with Cytochrome P450 2C9 (Homo sapiens) (UniProt P11712). In words: qHTS Assay for Inhibitors and Substrates of Cytochrome P450 2C9 (AID 883). Also: nearly all actives have a fitted effect of over 60% in size. Also: potency is read from the fitted curve at half-maximal effect. The gist of the method:
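10nM CYP2C9 + 100uM Luciferin-H (=KM), 25mM KPO4; cpd 10 min 37C; NADPH regen, 60 min 37C; stop/detect with P450 Glo-Buffer 20 min; luminescence. Norm. to 57uM sulphaphenazole as full inhibition.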

For assay [21], the target named is Cytochrome P450 2C19 (Homo sapiens) (UniProt P33261). In words: qHTS Assay for Inhibitors and Substrates of Cytochrome P450 2C19 (AID 899). Also: nearly all actives have a fitted effect of over 60% in size. Also: potency is read from the fitted curve at half-maximal effect. A digest of the protocol:
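Luminescent read-out of luciferin formed from Luciferin-H EGE (10uM, equal to KM). Enzyme 5nM in 50mM KPO4; compound added, 10 min at 37C, then NADPH regenerating system for 60 min at 37C. Full inhibition defined by 57uM ketoconazole.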

Sequence of Glucocorticoid receptor (Homo sapiens) (P04150 whole entry, looked up, the tested form may be a part): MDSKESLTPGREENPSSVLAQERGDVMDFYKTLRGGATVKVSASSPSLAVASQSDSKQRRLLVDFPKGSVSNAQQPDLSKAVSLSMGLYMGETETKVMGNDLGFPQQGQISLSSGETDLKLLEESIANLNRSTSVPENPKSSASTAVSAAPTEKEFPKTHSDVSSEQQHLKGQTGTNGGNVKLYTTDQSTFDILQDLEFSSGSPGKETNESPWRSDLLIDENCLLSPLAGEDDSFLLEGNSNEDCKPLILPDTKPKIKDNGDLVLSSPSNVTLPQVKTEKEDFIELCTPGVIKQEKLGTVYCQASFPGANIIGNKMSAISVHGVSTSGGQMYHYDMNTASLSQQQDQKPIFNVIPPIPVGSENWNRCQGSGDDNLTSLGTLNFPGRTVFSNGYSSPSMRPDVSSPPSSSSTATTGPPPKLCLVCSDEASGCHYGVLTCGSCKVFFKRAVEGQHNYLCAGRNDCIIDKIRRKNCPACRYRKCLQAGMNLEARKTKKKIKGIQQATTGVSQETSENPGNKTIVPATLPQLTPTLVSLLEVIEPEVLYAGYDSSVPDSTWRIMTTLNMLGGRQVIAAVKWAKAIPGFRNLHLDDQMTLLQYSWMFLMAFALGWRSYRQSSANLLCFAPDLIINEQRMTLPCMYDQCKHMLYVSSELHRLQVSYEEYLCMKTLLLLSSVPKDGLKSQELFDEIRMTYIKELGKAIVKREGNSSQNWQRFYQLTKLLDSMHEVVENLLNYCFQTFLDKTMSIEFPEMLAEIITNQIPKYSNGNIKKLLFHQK
Sequence of Cytochrome P450 1A2 (Homo sapiens) (P05177 whole entry, looked up): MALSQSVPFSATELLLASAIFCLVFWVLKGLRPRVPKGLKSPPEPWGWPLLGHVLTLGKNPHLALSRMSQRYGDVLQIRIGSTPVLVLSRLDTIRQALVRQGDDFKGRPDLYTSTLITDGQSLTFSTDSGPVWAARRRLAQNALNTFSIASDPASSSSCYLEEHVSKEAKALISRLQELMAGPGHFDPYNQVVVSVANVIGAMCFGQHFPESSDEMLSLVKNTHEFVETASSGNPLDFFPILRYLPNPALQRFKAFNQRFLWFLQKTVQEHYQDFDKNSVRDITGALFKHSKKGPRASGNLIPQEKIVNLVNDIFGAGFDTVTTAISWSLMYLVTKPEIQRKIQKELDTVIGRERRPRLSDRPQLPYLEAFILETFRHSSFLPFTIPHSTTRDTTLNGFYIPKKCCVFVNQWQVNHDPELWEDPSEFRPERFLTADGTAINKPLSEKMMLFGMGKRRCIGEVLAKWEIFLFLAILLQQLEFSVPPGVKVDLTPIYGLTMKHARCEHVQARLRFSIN
Sequence of 3',5'-cyclic-AMP phosphodiesterase 4B (Homo sapiens) (Q07343 whole entry, looked up): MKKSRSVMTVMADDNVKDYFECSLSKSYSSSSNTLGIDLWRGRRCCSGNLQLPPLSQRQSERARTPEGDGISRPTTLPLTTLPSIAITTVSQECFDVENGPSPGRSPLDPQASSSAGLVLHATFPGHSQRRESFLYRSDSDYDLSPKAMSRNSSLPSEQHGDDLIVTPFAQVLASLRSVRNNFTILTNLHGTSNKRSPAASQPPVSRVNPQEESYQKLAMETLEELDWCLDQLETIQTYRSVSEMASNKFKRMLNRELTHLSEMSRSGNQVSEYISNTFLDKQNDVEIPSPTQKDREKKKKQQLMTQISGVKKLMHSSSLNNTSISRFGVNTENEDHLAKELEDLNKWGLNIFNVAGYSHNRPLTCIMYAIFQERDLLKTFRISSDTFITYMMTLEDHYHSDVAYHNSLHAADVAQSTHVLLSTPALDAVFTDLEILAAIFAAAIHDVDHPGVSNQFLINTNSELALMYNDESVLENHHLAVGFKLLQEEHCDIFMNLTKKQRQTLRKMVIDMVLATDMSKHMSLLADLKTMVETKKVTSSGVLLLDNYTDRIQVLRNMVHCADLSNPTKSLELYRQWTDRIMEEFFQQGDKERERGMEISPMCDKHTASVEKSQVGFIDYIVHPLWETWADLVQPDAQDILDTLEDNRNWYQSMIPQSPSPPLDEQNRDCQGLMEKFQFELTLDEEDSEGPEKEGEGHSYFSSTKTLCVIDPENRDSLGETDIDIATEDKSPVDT
Sequence of Alpha-galactosidase (Coffea arabica) (Q42656 whole entry, looked up): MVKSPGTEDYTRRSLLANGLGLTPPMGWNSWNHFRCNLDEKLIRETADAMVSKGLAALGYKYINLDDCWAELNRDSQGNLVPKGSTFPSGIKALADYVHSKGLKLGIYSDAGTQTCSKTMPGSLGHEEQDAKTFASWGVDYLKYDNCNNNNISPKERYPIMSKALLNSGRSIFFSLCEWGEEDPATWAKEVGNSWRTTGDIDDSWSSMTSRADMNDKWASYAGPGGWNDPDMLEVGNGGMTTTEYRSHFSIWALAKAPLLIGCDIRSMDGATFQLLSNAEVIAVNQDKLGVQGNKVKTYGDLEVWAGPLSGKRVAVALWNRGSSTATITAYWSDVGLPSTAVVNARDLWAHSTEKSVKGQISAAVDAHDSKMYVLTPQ
Sequence of Cytochrome P450 2C9 (Homo sapiens) (P11712 whole entry, looked up): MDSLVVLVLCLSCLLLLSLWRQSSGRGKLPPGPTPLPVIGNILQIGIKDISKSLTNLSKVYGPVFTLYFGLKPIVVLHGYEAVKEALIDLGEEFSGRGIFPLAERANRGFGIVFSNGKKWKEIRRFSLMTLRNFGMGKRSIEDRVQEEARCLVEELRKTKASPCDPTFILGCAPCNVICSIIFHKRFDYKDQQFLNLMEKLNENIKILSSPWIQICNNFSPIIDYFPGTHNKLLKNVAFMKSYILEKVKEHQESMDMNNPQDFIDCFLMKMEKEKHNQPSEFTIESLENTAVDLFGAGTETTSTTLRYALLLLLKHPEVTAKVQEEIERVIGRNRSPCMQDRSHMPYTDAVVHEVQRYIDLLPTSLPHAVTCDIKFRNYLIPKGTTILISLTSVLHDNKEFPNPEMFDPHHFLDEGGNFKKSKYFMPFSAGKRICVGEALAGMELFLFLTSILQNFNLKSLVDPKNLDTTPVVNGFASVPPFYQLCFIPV
Sequence of Cytochrome P450 2C19 (Homo sapiens) (P33261 whole entry, looked up): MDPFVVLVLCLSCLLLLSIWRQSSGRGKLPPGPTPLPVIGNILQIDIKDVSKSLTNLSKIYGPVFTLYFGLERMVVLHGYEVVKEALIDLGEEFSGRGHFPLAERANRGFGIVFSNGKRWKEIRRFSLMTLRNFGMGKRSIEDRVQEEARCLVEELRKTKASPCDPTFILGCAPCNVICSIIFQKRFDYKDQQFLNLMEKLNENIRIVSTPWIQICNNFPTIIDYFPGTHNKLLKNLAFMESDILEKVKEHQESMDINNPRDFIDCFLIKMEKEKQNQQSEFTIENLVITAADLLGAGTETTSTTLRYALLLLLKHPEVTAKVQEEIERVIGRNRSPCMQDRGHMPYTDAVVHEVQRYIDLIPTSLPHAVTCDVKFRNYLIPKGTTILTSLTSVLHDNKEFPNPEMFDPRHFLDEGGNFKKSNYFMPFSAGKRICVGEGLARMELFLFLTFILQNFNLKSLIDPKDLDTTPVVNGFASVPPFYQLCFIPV
Sequence of Alpha-galactosidase A (Homo sapiens) (P06280 whole entry, looked up): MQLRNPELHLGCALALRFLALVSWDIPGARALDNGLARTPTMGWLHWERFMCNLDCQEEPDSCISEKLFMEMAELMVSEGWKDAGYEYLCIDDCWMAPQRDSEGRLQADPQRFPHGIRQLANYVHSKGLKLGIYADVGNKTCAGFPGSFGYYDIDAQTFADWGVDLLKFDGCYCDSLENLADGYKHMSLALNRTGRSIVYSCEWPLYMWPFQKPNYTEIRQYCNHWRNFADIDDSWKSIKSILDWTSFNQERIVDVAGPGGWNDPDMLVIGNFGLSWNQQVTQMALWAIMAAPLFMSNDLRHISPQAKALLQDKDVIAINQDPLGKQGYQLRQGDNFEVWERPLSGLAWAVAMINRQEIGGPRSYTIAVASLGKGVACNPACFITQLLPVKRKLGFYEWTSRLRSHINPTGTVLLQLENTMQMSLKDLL
Sequence of Pyruvate kinase (Leishmania mexicana) (Q27686 2-499 E452W): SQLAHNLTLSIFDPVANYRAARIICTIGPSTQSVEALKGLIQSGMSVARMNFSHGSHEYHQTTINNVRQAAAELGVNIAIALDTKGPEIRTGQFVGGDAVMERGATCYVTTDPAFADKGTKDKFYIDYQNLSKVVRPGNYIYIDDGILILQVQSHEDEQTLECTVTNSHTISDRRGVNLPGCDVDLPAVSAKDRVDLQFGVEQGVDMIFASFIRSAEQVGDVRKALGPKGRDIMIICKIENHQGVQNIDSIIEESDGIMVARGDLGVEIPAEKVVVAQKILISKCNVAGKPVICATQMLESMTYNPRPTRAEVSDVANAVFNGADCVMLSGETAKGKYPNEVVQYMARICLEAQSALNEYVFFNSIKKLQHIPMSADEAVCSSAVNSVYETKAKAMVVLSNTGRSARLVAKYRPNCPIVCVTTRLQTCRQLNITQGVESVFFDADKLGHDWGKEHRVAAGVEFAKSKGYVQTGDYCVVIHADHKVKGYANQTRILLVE
Sequence of Cytochrome P450 2D6 (Homo sapiens) (P10635 whole entry, looked up): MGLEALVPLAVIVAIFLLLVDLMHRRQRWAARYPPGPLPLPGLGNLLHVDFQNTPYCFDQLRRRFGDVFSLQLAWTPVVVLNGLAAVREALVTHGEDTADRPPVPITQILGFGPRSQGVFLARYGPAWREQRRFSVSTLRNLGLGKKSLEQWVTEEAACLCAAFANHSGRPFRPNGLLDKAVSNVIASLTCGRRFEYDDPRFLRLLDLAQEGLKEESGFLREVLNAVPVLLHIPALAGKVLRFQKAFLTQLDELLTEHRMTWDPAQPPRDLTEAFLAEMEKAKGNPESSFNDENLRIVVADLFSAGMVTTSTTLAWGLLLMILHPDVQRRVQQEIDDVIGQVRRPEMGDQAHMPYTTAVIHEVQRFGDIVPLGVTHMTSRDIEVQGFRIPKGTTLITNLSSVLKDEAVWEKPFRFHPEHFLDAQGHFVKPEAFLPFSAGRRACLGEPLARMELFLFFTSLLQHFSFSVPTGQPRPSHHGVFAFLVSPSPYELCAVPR

For the compound `CCCCc1nc(N2CCNCC2)c(C#N)c2c1CSC(C)(C)C2`, the activity change, negative = inhibition in assay [1] was 3.85%. In assay [2], the compound was classed as inactive. Further, the Potency in assay [3] is greater than 20.6 µM.
On to `Ic1ccccc1CN[C@@H]1C2CCN(CC2)[C@H]1C(c1ccccc1)c1ccccc1`, for which the Potency is 12.6 µM (active) in assay [4]; greater than 46 µM in assay [3]; greater than 46 µM in assay [6]; 0.0631 µM (active) in assay [10]; 12.6 µM (active) in assay [11]. Besides, the activity change, negative = inhibition in [5] was -6.46% [at 38 µM]. Also, the compound was classed as inactive in assay [7], in assay [14], in assay [15], in [16], in [17] and in assay [18]. Further, the Potency result in assay [8], in [9], in assay [12] and in assay [13] was “inactive” throughout.
Turning to `CC(C)[C@H]1C(=O)N2CCC[C@H]2[C@]2(O)O[C@](NC(=O)[C@@H]3C=C4c5cccc6[nH]cc(c56)C[C@H]4N(C)C3)(C(C)C)C(=O)N12`, the activity change, negative = inhibition in [1] was -19%. The result in assay [2] was inactive. In assay [3], the Potency is greater than 20.6 µM.
For `CC(C)[C@@]1(NC(=O)[C@@H]2C[C@H]3c4cccc5[nH]cc(c45)C[C@@H]3N(C)C2)O[C@@]2(O)[C@H]3CCCN3C(=O)[C@@H](Cc3ccccc3)N2C1=O`, the Potency entry in assay [4] is “inactive”. Further, the Potency in [3] was greater than 46 µM; in [6], greater than 46 µM; in assay [20], 1.26 µM (active); in assay [21] it was 3.16 µM (active). The call in assay [7] and in assay [19] was inactive.
`COc1ccc(C[C@@H]2NC[C@H](O)[C@H]2OC(C)=O)cc1`: the Potency entry in assay [4], in assay [20] and in [21] was “inactive” each time. The Potency in [3] and in assay [6] was greater than 46 µM in each case. The outcome in [7] and in assay [19] was inactive.
